Results with a measured potency or affinity are listed apart. The source made the active and inactive calls.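 The calls were made as follows: active = signal-lowering compounds whose fitted half-maximal concentration is at or below twice the top tested dose in every run; inconclusive = runs disagree, flat 30 to 70% inhibition, or poor curve fit; inactive = the rest.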
target: Protein S100-A4 (Homo sapiens) (UniProt P26447); experiment: human S100A4 peptide interaction inhibition curves – biochemical, fluorescence polarization, cherry-picked hits, dose response (AID 687001); conditions: FP, S100A4/TAMRA-myosin IIA peptide binding; series mostly up to 11 µM
Sequence (P26447 whole entry, looked up): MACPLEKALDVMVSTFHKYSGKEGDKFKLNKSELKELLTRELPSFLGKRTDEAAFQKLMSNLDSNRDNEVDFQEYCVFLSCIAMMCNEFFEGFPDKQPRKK

outcome, inactive:
Cc1cc2c(cc1S(=O)(=O)N1CCN(c3cccc(C)c3C)CC1)OCCN2C
O=C(NCCC1CCCCN1S(=O)(=O)c1ccccc1)C(=O)NCC1CCCO1 (centres undefined)
Cc1cccc(S(=O)(=O)N2C[C@@H]3[C@H](c4ccccc42)[C@H](CO)N3CC2CCOCC2)c1
CC(C)(C)C1CCSC2=NCCC[C@]2(c2ccccc2)C1 (some centres undefined)
O=C(Cc1ccncc1)NCC[C@@H]1CC[C@@H](NC(=O)C2CCOCC2)[C@@H](CO)O1
COc1cccc(CN2CC(C(=O)NCC3CCOCC3)CCC2=O)c1 (centres undefined)
Cc1ccccc1S(=O)(=O)NCC[C@H]1CC[C@H](NC(=O)C2CCC2)[C@H](CO)O1
CC(C)[C@@H]1C=C(C(=O)O)O[C@H](OCCCCO)C1
COc1ccc(CN(C)C(=O)Cc2ccc(S(=O)(=O)N3CCOCC3)s2)cc1OC
CCn1c(=O)c2ccccc2n2c(SCC(N)=O)nnc12
Cc1ccc(S(=O)(=O)NCc2ccccc2)cc1C(=O)NCC1CCCO1 (centres undefined)
Cc1cc(C)c(NC(=O)CNC(=O)COC(=O)/C=C/c2cccs2)c(C)c1
O=C(O)c1ccccc1SCCS(=O)(=O)c1ccc(Cl)cc1Cl
C=CCNC(=O)/C(C#N)=C/c1c(N(Cc2ccccc2)Cc2ccccc2)nc2ccccn2c1=O
Cn1c(/C(C#N)=C(\O)c2cc(Cl)sc2Cl)nc2ccccc21
Cc1nn(-c2ccc(N3CCOCC3)nn2)c(C)c1CCC(=O)N1CCN(C)CC1
COc1ccc(S(=O)(=O)Nc2cccc3c2O[C@@H](CN(C)S(=O)(=O)c2c(C)noc2C)[C@H](C)CN([C@@H](C)CO)C3=O)cc1
COc1ccc(CNC(=O)CN(C(=O)CCC(=O)Nc2ccccn2)c2ccc(C)cc2)cc1
CO[C@H]1CN(C)C(=O)c2ccc(NC(=O)NC(C)C)cc2OC[C@@H](C)N(C(=O)NC(C)C)C[C@H]1C
Cc1ccc(S(C)(=O)=O)cc1C(=O)OCC(=O)N(Cc1ccccc1)Cc1ccccc1
O=C(CN1C(=O)NC2(CCCCCCC2)C1=O)Nc1c(Cl)cccc1Cl
CC(NC(=O)C(=O)NCc1cccs1)c1ccccc1 (centres undefined)
C[C@@H]1CCCCO[C@@H](CN(C)S(=O)(=O)c2cn(C)cn2)[C@@H](C)CN([C@H](C)CO)C(=O)c2cc(NS(=O)(=O)c3ccc(Cl)cc3)ccc2O1
COc1cc(O)c(C(=O)O)c(CCc2ccccc2)c1
CCc1nc2c(OCc3ccccc3OC)cccn2c1N(C)C(=O)C(C)C
O=C(NCCCc1ccccc1)c1cccc(NC(=O)C2CCC2)c1
COC(=O)C1=C(C)N(C)C(=O)NC1c1cc(Cl)c(O)c(OC)c1 (centres undefined)
Cc1cc(/C(N)=N/OC(=O)Nc2ccccc2)no1
COc1cccc(-c2nnc(NC(=O)CCS(=O)(=O)c3ccc(F)cc3)o2)c1
COCCCNc1nc2ccccc2nc1NS(=O)(=O)c1cc(Cl)ccc1Cl
Cn1cnc(CCNC(=O)C[C@@H]2CC[C@H]3[C@@H](COC[C@@H](O)CN3C(=O)C3CC3)O2)c1
CCOCCCNC(=O)c1ccc2c(c1)N(CC)C(=O)c1ccccc1S2=O (centres undefined)
CC1NC2(C(=O)N(Cc3ccccc3)c3ccccc32)C2C(=O)N(c3ccccc3)C(=O)C12 (centres undefined)
CCCNC(=O)N1[C@H](CO)[C@@H]2c3ccccc3N(C(=O)c3ccc(F)cc3)C[C@@H]21
Cn1c(-c2ccc(Cl)cc2)cnc1NCc1cc2c(cc1[N+](=O)[O-])OCO2
CC(C)CC#Cc1cnc2c(c1)C(=O)N([C@H](C)CO)C[C@@H](C)[C@H](CN(C)S(C)(=O)=O)O2
COc1ccc(S(=O)(=O)N(C)C[C@@H]2OCCCC[C@@H](C)Oc3ccc(NC(=O)Nc4ccc(C(F)(F)F)cc4)cc3C(=O)N([C@H](C)CO)C[C@@H]2C)cc1
CN(CC(=O)Nc1cccc(F)c1)C(=O)c1cccc(S(=O)(=O)N2CCN(Cc3ccccc3)CC2)c1
COc1ccc2c(CN3CCCC3)cc(=O)oc2c1
